SMILES strings stand for the structures. Structures can show the parent of a compound that is named as a salt. ± gives the standard deviation of the averaged measurements. Over roughly 1,100 compounds, “day of extracellular matrix detachment from plate” has its median near 16; the lowest 2% begin near 10. Many of the other results were omitted from the sample, so the lowest values are more common in it than they were.

In this test the test system is RDEB dermal fibroblasts EB71. The experiment in a line: day of extracellular matrix detachment from plate (days); higher = delayed detachment (less fibrotic matrix). The note with it: compound concentration: 10 uM.
For `Cc1cccc(Cc2c[nH]cn2)c1C` [Detomidine HCl], the “day of extracellular matrix detachment from plate” value (“day” below) amounted to 14.7 ± 7.4.
Under `Cc1cccc(C(C)c2c[nH]cn2)c1C` (stereo unspecified) [Medetomidine HCl] stands 17 ± 5.2.
Then `Cc1cccc([C@H](C)c2c[nH]cn2)c1C` [Dexmedetomidine HCl (Precedex)], with 10 ± 1.7.
On to `Cc1cccc([C@H](C)c2c[nH]cn2)c1C` [Dexmedetomidine], for which the “day” value is 18.
Under `O=C(O[C@H]1C[C@H]2CC[C@@H](C1)[N+]21CCCC1)C(O)(c1ccccc1)c1ccccc1` [Trospium chloride] stands 12.
Then `Cc1ccc(-c2nc3ccc(C)cn3c2CC(=O)N(C)C)cc1` [Zolpidem], with 17.7 ± 1.1.
Then `C=CCN1CC[C@]23c4c5ccc(O)c4O[C@H]2C(=O)CC[C@@]3(O)[C@H]1C5` [Naloxone HCl], with 17.7 ± 3.5; and `C=C1CC[C@@]2(O)[C@H]3Cc4ccc(O)c5c4[C@@]2(CCN3CC2CC2)[C@H]1O5` [Nalmefene HCl], with 13; and `O=C1CC[C@@]2(O)[C@H]3Cc4ccc(O)c5c4[C@@]2(CCN3CC2CC2)[C@H]1O5` [Naltrexone HCl], with 10 ± 1.7.
As for `O=C(O[C@H]1C[N+]2(CCCOc3ccccc3)CCC1CC2)C(O)(c1cccs1)c1cccs1` [Aclidinium Bromide], the “day” value is 16.7 ± 2.3.
On to `N[C@@H]1C[C@H]1c1ccccc1` [Tranylcypromine (2-PCPA) HCl], for which the “day” value is 13.

The values are drawn from the supplement of paper PMC11018630.
